Measured values published in PubChem BioAssay (NCATS).
Results filed as inconclusive are left out. Calls of active or inactive are those of the source. Unless noted, calls follow the shape of the dose curve; as a rule, active = well fitted curve in the direction sought with a large enough effect; inconclusive = small, poorly fitted or top-dose-only effect, or another doubt; inactive = no such curve, though single readings can be large; an effect the other way counts as inactive or inconclusive.

Key:
[1] = target: Lysosomal acid glucosylceramidase (Homo sapiens) (UniProt P04062); assay: Glucocerebrosidase-p2 (AID 348; in the data active = potency below about 10 µM; also: potency is read from the fitted curve at half-maximal effect); details: purified GBA, blue fluorogenic substrate, 40 min
Lysosomal acid glucosylceramidase (Homo sapiens), sequence (P04062 whole entry, looked up): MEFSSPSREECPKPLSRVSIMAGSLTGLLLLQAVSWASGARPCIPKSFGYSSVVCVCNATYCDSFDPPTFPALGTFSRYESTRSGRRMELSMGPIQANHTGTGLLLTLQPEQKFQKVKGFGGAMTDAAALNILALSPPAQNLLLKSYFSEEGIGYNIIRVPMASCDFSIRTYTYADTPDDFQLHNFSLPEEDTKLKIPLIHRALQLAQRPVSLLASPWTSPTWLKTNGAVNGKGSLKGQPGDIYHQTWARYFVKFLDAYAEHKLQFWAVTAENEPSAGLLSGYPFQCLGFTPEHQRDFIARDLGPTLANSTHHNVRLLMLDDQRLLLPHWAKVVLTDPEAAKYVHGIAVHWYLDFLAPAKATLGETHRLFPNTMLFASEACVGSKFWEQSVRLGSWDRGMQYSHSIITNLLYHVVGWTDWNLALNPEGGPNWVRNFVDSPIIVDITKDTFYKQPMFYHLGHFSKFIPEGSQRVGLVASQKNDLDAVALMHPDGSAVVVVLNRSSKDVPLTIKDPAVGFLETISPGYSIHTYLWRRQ
How it was run: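 Compounds titrated from 0.6 nM upwards against 0.2 nM enzyme in pH 5.9 citric acid/KH2PO4, taurocholate, tween-20; blue fluorogenic substrate 80 uM, 40 min room temperature, stopped and read Ex 365/Em 440 for AC50.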

[2] = NFAT Signaling Pathway (AID 444; active = well fitted curve in either direction with a large enough effect, not every such curve was filed as active;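 also: carbachol stimulus at about its EC50 of 1 µM final; % is scaled to controls: 0 for no effect and ±100 for the full control effect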); details: Jurkat NFAT-bla M1, carbachol, beta-lactamase ratio, 5 h; at 7.69 µM (top of the series) unless noted
How it was run: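 Jurkat cells with NFAT-driven β-lactamase reporter and co-expressed M1 receptor, stimulated with carbachol (final 1 uM, ~EC50), compound titration, 5 h at 37 °C. CCF4 loaded 1 h at RT; 460/530 nm ratio gave %activity and AC50.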

[3] = Stat Signaling Pathway (AID 446; active = well fitted curve in either direction with a large enough effect, not every such curve was filed as active;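 also: ME-180 cervical cancer cells given 40 pM IL-6 alongside compound; SIE-controlled beta-lactamase reporter measured as 460/530 nm FRET emission ratio; % is scaled to controls: 0 for no effect and ±100 for the full control effect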); details: ME-180 SIE beta-lactamase reporter, IL-6 stimulated, 5 h; at 7.69 µM (top of the series) unless noted
How it was run: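 ME-180 SIE-bla cells; overnight plating; cpd + IL-6 40 pM, 5 h, 37 C; LiveBLAzer 2.5 h RT; 460/530 nm emission ratio. Normalized to 300 pM IL-6 and 125 nM JAK inhibitor controls.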

[4] = target: Glucocorticoid receptor (Homo sapiens) (UniProt P04150); assay: GR-GFP Redistribution (AID 450;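 active = compounds whose dose series gives a full or clear partial fitted curve of increased nuclear translocation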; also: potency is read from the fitted curve at half-maximal effect); details: U2OS GR-GFP nuclear translocation, laser cytometry, 2 h
Glucocorticoid receptor (Homo sapiens), sequence (P04150 whole entry, looked up, the tested form may be a part): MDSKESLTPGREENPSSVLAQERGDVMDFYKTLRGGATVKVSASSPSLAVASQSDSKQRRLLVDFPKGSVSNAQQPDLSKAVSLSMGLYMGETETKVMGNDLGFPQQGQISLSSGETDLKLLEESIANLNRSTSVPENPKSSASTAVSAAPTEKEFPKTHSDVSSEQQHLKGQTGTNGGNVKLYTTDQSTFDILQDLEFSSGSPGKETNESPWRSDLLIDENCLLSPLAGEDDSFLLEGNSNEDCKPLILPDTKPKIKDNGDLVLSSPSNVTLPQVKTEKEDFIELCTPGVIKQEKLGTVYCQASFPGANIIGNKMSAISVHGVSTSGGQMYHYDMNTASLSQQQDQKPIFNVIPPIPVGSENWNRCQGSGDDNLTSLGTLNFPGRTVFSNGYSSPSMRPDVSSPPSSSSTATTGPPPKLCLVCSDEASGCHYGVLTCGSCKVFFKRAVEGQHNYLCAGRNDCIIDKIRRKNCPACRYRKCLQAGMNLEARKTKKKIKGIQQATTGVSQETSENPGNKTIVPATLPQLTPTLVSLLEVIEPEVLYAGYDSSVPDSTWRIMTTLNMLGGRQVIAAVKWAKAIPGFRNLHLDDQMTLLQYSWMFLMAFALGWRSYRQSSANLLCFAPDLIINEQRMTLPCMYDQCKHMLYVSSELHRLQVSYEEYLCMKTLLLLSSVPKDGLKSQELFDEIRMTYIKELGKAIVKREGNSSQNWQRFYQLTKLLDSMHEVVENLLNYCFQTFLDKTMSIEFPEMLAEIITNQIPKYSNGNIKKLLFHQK

[5] = target: Glucocorticoid receptor (Homo sapiens) (UniProt P04150); assay: GR-EFC Redistribution (AID 451; calls by dose curve; also: potency is read from the fitted curve at half-maximal effect); details: CHO-K1 GR-EFC translocation, beta-gal luminescence, 2 h
How it was run: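 CHO-K1 cells expressing nuclear EA and GR-ED fragments of b-gal; compounds titrated up to 46 uM final, 2 h at 37 C. GR nuclear translocation read as complemented b-gal luminescence after 1 h RT detection.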

[6] = target: Mitogen-activated protein kinase 10 (Mus musculus) (UniProt Q61831); assay: JNK3 AlphaScreen Assay (AID 530; active = well fitted curve in either direction with a large enough effect, not every such curve was filed as active;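 also: kinase came from lysate of stimulated human HepG2 cells; signal reports phosphorylation of biotinylated GST-cJun 1-79 at Ser73 with 10 µM ATP; % is scaled to controls: 0 for no effect and ±100 for the full control effect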); details: JNK3 lysate, c-Jun phosphorylation; series mostly up to 57.1 µM
How it was run: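 qHTS format: compounds tested as titrations against IL-1beta/TNF-alpha-activated HepG2 lysate JNK3 with biotin-GST-cJun substrate and 10 uM ATP at room temperature. Loss of anti-phospho-cJun AlphaScreen signal indicates inhibition.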

[7] = target: 3',5'-cyclic-AMP phosphodiesterase 4B (Homo sapiens) (UniProt Q07343); assay: qHTS Assay for Inhibitors of PDE-IV (AID 607; active = well fitted activation curve with a large enough effect in the main read-out, with a control signal flat, not every such curve was filed as active; also: % of control where 0% means no effect); details: HEK293 ACTOne CNG channel cells, membrane potential fluorescence; series mostly up to 22.9 µM
3',5'-cyclic-AMP phosphodiesterase 4B (Homo sapiens), sequence (Q07343 whole entry, looked up): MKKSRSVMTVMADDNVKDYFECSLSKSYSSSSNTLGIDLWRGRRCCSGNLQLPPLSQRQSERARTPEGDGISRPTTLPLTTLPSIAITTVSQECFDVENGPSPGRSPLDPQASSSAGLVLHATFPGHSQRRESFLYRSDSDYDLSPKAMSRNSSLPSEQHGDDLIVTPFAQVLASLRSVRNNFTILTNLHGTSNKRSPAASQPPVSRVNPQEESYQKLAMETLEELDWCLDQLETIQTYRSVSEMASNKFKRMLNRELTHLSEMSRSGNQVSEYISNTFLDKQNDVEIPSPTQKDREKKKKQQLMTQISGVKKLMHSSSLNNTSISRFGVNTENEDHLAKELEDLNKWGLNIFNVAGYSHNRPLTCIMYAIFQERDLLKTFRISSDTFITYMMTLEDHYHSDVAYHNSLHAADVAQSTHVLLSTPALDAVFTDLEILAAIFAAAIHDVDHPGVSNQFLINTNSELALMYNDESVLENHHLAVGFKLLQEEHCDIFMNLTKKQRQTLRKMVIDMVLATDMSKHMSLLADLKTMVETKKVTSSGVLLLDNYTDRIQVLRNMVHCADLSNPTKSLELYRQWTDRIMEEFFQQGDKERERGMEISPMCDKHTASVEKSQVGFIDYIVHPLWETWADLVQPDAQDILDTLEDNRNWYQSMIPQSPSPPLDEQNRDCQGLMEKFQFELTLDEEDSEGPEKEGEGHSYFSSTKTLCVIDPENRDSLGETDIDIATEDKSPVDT
How it was run: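 ACTOne HEK293 cells carry a modified cAMP-gated CNG channel and express endogenous PDE4; plated 1000 cells/well, compounds up to 22.9 uM final. Membrane-potential dye fluorescence (ex 535/em 590) was read; parental cells received 10 uM forskolin + 100 uM RO 20-1724.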

[8] = target: Cytochrome P450 2D6 (Homo sapiens) (UniProt P10635); assay: qHTS Assay for Inhibitors and Substrates of Cytochrome P450 2D6 (AID 891); details: recombinant CYP2D6, luciferin-ME EGE luminescence; series mostly up to 11.4 µM; also: potency is read from the fitted curve at half-maximal effect; nearly all actives have a fitted effect of over 60% in size
Cytochrome P450 2D6 (Homo sapiens), sequence (P10635 whole entry, looked up): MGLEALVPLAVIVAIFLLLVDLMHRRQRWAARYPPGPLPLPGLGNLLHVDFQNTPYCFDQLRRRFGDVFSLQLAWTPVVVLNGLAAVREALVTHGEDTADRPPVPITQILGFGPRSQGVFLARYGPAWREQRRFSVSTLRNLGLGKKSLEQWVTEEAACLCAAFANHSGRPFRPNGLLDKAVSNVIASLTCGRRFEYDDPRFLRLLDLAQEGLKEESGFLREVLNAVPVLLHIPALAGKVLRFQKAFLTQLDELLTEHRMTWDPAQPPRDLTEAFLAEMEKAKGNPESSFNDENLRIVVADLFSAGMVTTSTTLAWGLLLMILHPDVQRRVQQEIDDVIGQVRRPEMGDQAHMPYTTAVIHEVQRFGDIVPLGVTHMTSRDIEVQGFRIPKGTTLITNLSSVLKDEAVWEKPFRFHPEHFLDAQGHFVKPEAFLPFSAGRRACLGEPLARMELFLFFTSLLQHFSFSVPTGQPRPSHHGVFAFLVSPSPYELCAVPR
How it was run: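 Human CYP2D6 (5 nM) with 30 uM Luciferin-ME EGE (at Km) in 100 mM KPO4, compound preincubated 10 min, then NADPH regeneration system for 60 min at room temperature. Luciferin read by luminescence; normalized to 1.43 uM quinidine.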

[9] = target: ATP-dependent 6-phosphofructokinase (Trypanosoma brucei brucei) (UniProt O15648); assay: qHTS Assay to Find Inhibitors of T. brucei phosphofructokinase: hit validation (AID 492961); also: % is scaled to controls: 0 for no effect and ±100 for the full control effect; details: T. brucei PFK, ADP-Glo luminescence; series mostly up to 51.4 µM
ATP-dependent 6-phosphofructokinase (Trypanosoma brucei brucei), sequence (O15648 whole entry, looked up): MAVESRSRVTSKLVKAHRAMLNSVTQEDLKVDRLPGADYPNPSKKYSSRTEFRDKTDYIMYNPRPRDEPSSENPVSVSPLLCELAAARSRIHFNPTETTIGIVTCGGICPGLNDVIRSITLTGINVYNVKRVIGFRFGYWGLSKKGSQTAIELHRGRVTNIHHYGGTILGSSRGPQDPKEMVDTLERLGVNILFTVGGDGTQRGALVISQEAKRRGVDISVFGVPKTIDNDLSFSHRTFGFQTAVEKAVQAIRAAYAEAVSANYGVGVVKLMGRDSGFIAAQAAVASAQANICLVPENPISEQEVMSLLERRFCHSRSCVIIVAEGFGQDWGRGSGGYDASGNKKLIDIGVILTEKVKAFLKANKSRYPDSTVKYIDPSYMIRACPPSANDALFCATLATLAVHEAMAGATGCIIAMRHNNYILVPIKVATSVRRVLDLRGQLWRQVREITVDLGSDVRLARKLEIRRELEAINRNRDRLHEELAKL
How it was run: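 Luminescence from ADP-Glo reports ADP generated as T. brucei PFK (1.25 nM) phosphorylates 0.5 mM fructose-6-phosphate using 0.1 mM ATP. Reactions ran 45 min at room temperature, pH 8.0.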

[10] = target: Ubiquitin carboxyl-terminal hydrolase 1 (Homo sapiens) (UniProt O94782); assay: Inhibitors of USP1/UAF1: Pilot qHTS (AID 504865); details: purified USP1/UAF1, Ub-rhodamine cleavage fluorescence; series mostly up to 114 µM;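 also: rhodamine fluorescence freed from ubiquitin-rhodamine substrate followed over time; top concentration of the series differs between compounds; % is scaled to controls: 0 for no effect and ±100 for the full control effect; nearly all actives have a fitted effect of over 35% in size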
Ubiquitin carboxyl-terminal hydrolase 1 (Homo sapiens), sequence (O94782 whole entry, looked up): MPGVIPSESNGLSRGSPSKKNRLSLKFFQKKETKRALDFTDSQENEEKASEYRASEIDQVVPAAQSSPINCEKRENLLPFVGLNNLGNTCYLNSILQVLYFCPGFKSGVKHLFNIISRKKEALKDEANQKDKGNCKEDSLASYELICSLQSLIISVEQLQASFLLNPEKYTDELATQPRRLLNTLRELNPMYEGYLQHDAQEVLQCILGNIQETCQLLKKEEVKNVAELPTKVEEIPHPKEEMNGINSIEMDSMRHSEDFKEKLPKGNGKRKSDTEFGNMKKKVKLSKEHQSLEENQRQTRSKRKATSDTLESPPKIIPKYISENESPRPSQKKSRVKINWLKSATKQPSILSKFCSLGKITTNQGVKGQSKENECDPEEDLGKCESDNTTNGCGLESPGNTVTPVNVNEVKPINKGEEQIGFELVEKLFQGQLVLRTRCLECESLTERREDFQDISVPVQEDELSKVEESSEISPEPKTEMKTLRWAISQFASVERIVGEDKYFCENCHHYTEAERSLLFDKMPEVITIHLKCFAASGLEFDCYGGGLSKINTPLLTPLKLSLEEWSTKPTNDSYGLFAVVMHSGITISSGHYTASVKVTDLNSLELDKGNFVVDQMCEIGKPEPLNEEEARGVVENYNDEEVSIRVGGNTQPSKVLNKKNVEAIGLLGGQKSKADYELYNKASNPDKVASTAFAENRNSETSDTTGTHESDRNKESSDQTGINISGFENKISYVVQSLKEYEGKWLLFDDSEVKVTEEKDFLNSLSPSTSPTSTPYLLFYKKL
How it was run: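 1nM USP1/UAF1 + cpd, 15 min RT; start w/ Ub-Rho 150nM final; kinetic FL 480/540 nm, 6 reads q60 s. Buffer 50mM HEPES pH 7.8, 0.5mM EDTA, 1mM TCEP, 0.01% Tween-20, 0.1 mg/ml BSA.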

[11] = target: Luciferin 4-monooxygenase (Photinus pyralis) (UniProt P08659); assay: Biochemical firefly luciferase enzyme assay for NPC (AID 624030);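 also: purified P. pyralis luciferase at 10 nM with luciferin and ATP substrate; 0% = DMSO and -100% = full luciferase inhibition by PTC124 control; nearly all actives have a fitted effect of over 70% in size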; details: purified P. pyralis luciferase, luminescence, 5 min; series mostly up to 58.6 µM
Luciferin 4-monooxygenase (Photinus pyralis), sequence (P08659 whole entry, looked up): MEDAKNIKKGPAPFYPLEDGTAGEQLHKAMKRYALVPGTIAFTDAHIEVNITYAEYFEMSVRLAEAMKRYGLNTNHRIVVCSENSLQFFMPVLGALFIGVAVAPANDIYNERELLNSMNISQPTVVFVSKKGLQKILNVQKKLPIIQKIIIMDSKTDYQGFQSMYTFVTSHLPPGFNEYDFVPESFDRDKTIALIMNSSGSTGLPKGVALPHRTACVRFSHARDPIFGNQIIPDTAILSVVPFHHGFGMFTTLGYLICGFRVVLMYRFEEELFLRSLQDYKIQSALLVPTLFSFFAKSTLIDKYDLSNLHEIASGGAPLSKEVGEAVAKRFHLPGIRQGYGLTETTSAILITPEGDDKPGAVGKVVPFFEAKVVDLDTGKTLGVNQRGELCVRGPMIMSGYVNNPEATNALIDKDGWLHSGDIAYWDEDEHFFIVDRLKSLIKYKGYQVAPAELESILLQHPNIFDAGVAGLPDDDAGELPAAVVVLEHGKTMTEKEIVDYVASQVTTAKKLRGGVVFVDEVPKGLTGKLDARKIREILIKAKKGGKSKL
How it was run: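 Purified P. pyralis luciferase at 10 nM in 50 mM Tris Acetate (final), luminescence read within 5 minutes of enzyme addition to compounds. Activity normalised to PTC124 versus DMSO; concentration-response curves classed by r2, magnitude and activity.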

[12] = S16 Schwann cell viability assay (CellTiter-Glo assay) (AID 624031); details: S16 rat Schwann cells viability, 24 h; series mostly up to 57.5 µM;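 also: native untransfected S16 rat Schwann cells; cellular ATP luminescence as a viability measure; plate controls were DMSO-treated cells for no effect and cell-free wells for full effect; nearly all actives have a fitted effect of over 70% in size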
How it was run: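 Concentration-effect curves come from CellTiter-Glo luminescence of S16 rat Schwann cells after 24 h compound exposure. Each reading was normalized to DMSO wells (0%) and wells without cells, and curves were ranked by r2 and response magnitude.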

[13] = S16 Schwann cell PMP22 intronic element firefly luciferase assay (AID 624032); details: S16 rat Schwann cells, PMP22 element FLuc, 24 h; series mostly up to 57.5 µM;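 also: plate controls were DMSO for no effect and PTC124 positive control mean for full effect; nearly all actives have a fitted effect of over 30% in size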
How it was run: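 Rat S16 Schwann cells stably carrying firefly luciferase driven by a PMP22 intronic element, in 10% FBS, treated 24 h at 37 C. ONE-Glo luminescence normalized to PTC124 control and DMSO (0%); curves classed by r2, magnitude and activity.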

[14] = S16 Schwann cell PMP22 intronic element beta-lactamase assay (AID 624044; calls by dose curve;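 also: 0% = DMSO and -100% = potassium clavulanate positive control; nearly all actives have a fitted effect of over 15% in size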); details: S16 rat Schwann cells, PMP22 element beta-lactamase FRET, 24 h; series mostly up to 38.3 µM
How it was run: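 Rat S16 Schwann cells with beta-Lac driven by a PMP22 intronic element, compound-treated 24 h at 37 °C. LiveBLAzer FRET B/G read: 460 nm normalized to potassium clavulanate vs DMSO; 535 nm FRET as viability; concentration-effect curves classified.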

[15] = system: 3D7; assay: qHTS profiling for inhibitors of Plasmodium falciparum proliferation (AID 504749); also: potency is read from the fitted curve at half-maximal effect; nearly all actives have a fitted effect of over 60% in size; details: P. falciparum in erythrocytes, SYBR Green DNA, 72 h; series mostly up to 28.7 µM
How it was run: (§1)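 Readout was DNA-dye fluorescence from lysed cultures, ex 485/em 535 nm. Parasitized red cells had grown 72 h with compound; data scaled between 0.29 uM artemisinin and DMSO wells and corrected using vehicle-only plates.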

[16] = system: 7G8; assay: as above; details: P. falciparum in erythrocytes, SYBR Green DNA, 72 h; series mostly up to 28.7 µM
How it was run: as §1

[17] = system: AA1029; assay: as above; details: P. falciparum in erythrocytes, SYBR Green DNA, 72 h; series mostly up to 28.7 µM
How it was run: as §1

[18] = system: AS120; assay: as above; details: P. falciparum in erythrocytes, SYBR Green DNA, 72 h; series mostly up to 28.7 µM
How it was run: as §1

[19] = system: ATS189; assay: as above; details: P. falciparum in erythrocytes, SYBR Green DNA, 72 h; series mostly up to 28.7 µM
How it was run: as §1

[20] = system: ATS95; assay: as above; details: P. falciparum in erythrocytes, SYBR Green DNA, 72 h; series mostly up to 28.7 µM
How it was run: as §1

[21] = system: C2A; assay: as above; details: P. falciparum in erythrocytes, SYBR Green DNA, 72 h; series mostly up to 28.7 µM
How it was run: as §1

[22] = system: CP185; assay: as above; details: P. falciparum in erythrocytes, SYBR Green DNA, 72 h; series mostly up to 28.7 µM
How it was run: as §1

[23] = system: CP191; assay: as above; details: P. falciparum in erythrocytes, SYBR Green DNA, 72 h; series mostly up to 28.7 µM
How it was run: as §1

[24] = system: CP192; assay: as above; details: P. falciparum in erythrocytes, SYBR Green DNA, 72 h; series mostly up to 28.7 µM
How it was run: as §1

[25] = system: CP194; assay: as above; details: P. falciparum in erythrocytes, SYBR Green DNA, 72 h; series mostly up to 28.7 µM
How it was run: as §1

[26] = system: CP201; assay: as above; details: P. falciparum in erythrocytes, SYBR Green DNA, 72 h; series mostly up to 28.7 µM
How it was run: as §1

[27] = system: CP203; assay: as above; details: P. falciparum in erythrocytes, SYBR Green DNA, 72 h; series mostly up to 28.7 µM
How it was run: as §1

[28] = system: CP211; assay: as above; details: P. falciparum in erythrocytes, SYBR Green DNA, 72 h; series mostly up to 28.7 µM
How it was run: as §1

[29] = system: CP215; assay: as above; details: P. falciparum in erythrocytes, SYBR Green DNA, 72 h; series mostly up to 28.7 µM
How it was run: as §1

[30] = system: CP217; assay: as above; details: P. falciparum in erythrocytes, SYBR Green DNA, 72 h; series mostly up to 28.7 µM
How it was run: as §1

[31] = system: CP237; assay: as above; details: P. falciparum in erythrocytes, SYBR Green DNA, 72 h; series mostly up to 28.7 µM
How it was run: as §1

[32] = system: CP238; assay: as above; details: P. falciparum in erythrocytes, SYBR Green DNA, 72 h; series mostly up to 28.7 µM
How it was run: as §1

[33] = system: CP247; assay: as above; details: P. falciparum in erythrocytes, SYBR Green DNA, 72 h; series mostly up to 28.7 µM
How it was run: as §1

[34] = system: CP250; assay: as above; details: P. falciparum in erythrocytes, SYBR Green DNA, 72 h; series mostly up to 28.7 µM
How it was run: as §1

[35] = system: CP252; assay: as above; details: P. falciparum in erythrocytes, SYBR Green DNA, 72 h; series mostly up to 28.7 µM
How it was run: as §1

[36] = system: CP256; assay: as above; details: P. falciparum in erythrocytes, SYBR Green DNA, 72 h; series mostly up to 28.7 µM
How it was run: as §1

C=C[C@@H]1CN2CC[C@H]1C[C@H]2[C@H](O)c1ccnc2ccccc12
inactive: Potency [1] > 11.4 µM | activity change, negative = inhibition [2] 0.393% | activity, negative = inhibition [3] 3.16% | Potency [4] > 46 µM | Potency [5] > 9.22 µM | activity change, negative = inhibition [6] 5.22% [at 11.4 µM] | outcome [7] | outcome [9] | Potency [10] | outcome [11] | outcome [12] | outcome [13] | outcome [14]
active: Potency [8] 3.98 µM | Potency [15] 0.158 µM | Potency [16] 0.158 µM | Potency [17] 0.891 µM | Potency [18] 0.891 µM | Potency [19] 0.794 µM | Potency [20] 0.447 µM | Potency [21] 1.41 µM | Potency [22] 1.26 µM | Potency [23] 0.501 µM | Potency [24] 0.953 µM | Potency [25] 0.849 µM | Potency [26] 1.51 µM | Potency [27] 0.675 µM | Potency [28] 0.953 µM | Potency [29] 0.757 µM | Potency [30] 1.26 µM | Potency [31] 1.12 µM | Potency [32] 1.41 µM | Potency [33] 2.24 µM | Potency [34] 1.58 µM | Potency [35] 1.12 µM | Potency [36] 1.12 µM
